Screening data from PubChem.
Tb PGK inh = qHTS Assay to Find Inhibitors of Phosphoglycerate Kinase | AID 602233, 2012 | Potency, µM (highest dose often 57.5 µM), for the others: at the highest dose activity change, negative = inhibition, actives largely listed as inhibitors | Phosphoglycerate kinase, glycosomal (Trypanosoma brucei brucei), P07378 | PGK/GAPDH coupled, Kinase-Glo luminescence, 60 min | hit rate 0.043% among 380,000; note: potency is the fitted concentration of half-maximal effect; nearly all actives have a fitted effect of over 60% in size
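Recombinant glycosomal PGK reaction used 1,3-bisphosphoglycerate generated in-well by GAPDH (100nM final) in 100mM TEA pH 7.6, 5mM MgCl2, 0.01% Tween-20. After 60 minutes at room temperature, ATP was read by Kinase-Glo Plus luminescence end-point.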
TDP1 block = qHTS Assay for Inhibitors of Tyrosyl-DNA Phosphodiesterase (TDP1); Tyrosyl-DNA phosphodiesterase 1 (Homo sapiens), Q9NUW8; recombinant TDP1, AlphaScreen DNA substrate cleavage; Potency, µM (titrated, usually from 130 µM), without a hit: at the highest dose activity change, negative = inhibition, hits mostly inhibitors; hit rate 0.28% among 350,000; AID 485290, 2010; note: potency is the fitted concentration of half-maximal effect; nearly all actives have a fitted effect of over 40% in size
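E. coli-derived human Tdp1, 1 nM final. Cpd preinc 15 min RT; substrate 15 nM final, 5 min RT; AS bead mix 10 ug/ml final, 10 min RT. Signal loss = tyrosine-FITC cleavage. No-enzyme wells = max signal.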
PI4K2A block = qHTS for small molecular inhibitors of PI4K2A; purified PI4K2A, ADP-Glo luminescence, 1 h; hits give low values; AID 1346378, 2018; hit rate 0.13% among 420,000; activity change, negative = inhibition, % at 76.9 µM; Phosphatidylinositol 4-kinase type 2-alpha (Homo sapiens), Q9BTU6; in the data active = activity change below about -50%; inconclusive = mostly about -30% to -49%;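 note: -100% = wells without enzyme as full effect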
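PI4K2A activity was measured by ADP-Glo luminescence: enzyme (4 ug/mL stock) and phosphatidylinositol (1.2 mM stock) in Tris pH 7.5/MgCl2/EGTA/Triton X-100 buffer were reacted with ATP (300 microM stock) for one hour at ambient temperature.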
FEN1 inhibitor = qHTS Assay for the Inhibitors of Human Flap endonuclease 1 (FEN1); Recombinant FEN1 flap cleavage, fluorescence, 15 min; Potency, µM (series often up to 114 µM), inactives show top-dose activity change, negative = inhibition, actives largely listed as inhibitors; P39748; AID 588795, 2011; hit rate 0.35% among 390,000; note: potency is the fitted concentration of half-maximal effect; nearly all actives have a fitted effect of over 65% in size
Target sequence (P39748 whole entry, looked up): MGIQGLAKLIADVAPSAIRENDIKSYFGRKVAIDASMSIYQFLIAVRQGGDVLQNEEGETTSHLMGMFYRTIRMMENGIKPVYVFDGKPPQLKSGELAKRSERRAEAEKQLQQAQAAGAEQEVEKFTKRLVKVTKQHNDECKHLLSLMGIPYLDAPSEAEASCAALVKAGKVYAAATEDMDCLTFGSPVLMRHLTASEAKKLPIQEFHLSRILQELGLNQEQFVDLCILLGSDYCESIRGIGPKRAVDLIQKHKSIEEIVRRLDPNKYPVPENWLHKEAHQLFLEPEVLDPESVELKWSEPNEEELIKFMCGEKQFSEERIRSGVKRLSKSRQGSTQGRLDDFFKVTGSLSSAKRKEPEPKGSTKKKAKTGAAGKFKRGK
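Potency values derive from four-parameter Hill fits of normalized qHTS data. The reaction used 10 nM FEN1 preincubated 15 min at room temperature with compound, then 50 nM DNA substrate, read at 0 and 15 min.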
APE1 inh = qHTS Assay for Inhibitors of the Human Apurinic/apyrimidinic Endonuclease 1 (APE1). Potency, µM (highest dose often 65.8 µM), for inactives: at the highest dose activity change, negative = inhibition, usual class: inhibitors. DNA repair nuclease/redox regulator APEX1 (Homo sapiens), P27695. hit rate 0.35% among 350,000. recombinant APE1, TAMRA/BHQ-2 abasic DNA cleavage fluorescence;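 note: potency is the fitted concentration of half-maximal effect; plate controls were vehicle for no effect and reference inhibitor for full effect; nearly all actives have a fitted effect of over 55% in size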
Target sequence (P27695 whole entry, looked up): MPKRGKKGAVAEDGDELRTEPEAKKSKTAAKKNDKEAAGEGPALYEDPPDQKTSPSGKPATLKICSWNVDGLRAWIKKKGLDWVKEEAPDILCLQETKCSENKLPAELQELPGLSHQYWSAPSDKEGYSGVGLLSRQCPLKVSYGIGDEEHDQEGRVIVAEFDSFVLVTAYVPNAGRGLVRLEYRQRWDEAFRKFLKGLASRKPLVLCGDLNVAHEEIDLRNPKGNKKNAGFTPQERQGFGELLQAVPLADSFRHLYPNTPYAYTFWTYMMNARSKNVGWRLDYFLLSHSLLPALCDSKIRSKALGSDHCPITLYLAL
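Step 1: APE1 (0.75 nM) with compound, 15 min RT. Step 2: add 50 nM fluorophore/quencher THF duplex. Step 3: three fluorescence reads 60 s apart (525/598 nm); read 3 minus read 1 = reaction progress.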
Tb PFK block = qHTS Assay to Find Inhibitors of T. brucei phosphofructokinase. T. brucei PFK, ADP-Glo luminescence. hit rate 0.17% among 330,000. Potency, µM (series often up to 57.5 µM), for inactives: at the highest dose activity, negative = inhibition, usual class: inhibitors. ATP-dependent 6-phosphofructokinase (Trypanosoma brucei brucei), O15648;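 note: potency is the fitted concentration of half-maximal effect; 0% = uninhibited 1x PFK enzyme wells and -100% = no-enzyme wells; nearly all actives have a fitted effect of over 60% in size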
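Luminescent ADP detection (ADP-Glo, two-step: ATP depletion then ADP-to-ATP conversion for luciferase) reported PFK activity after 45 min room-temperature reaction of 1.25 nM enzyme with 0.5 mM F6P and 0.1 mM ATP at pH 8.0.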
Starred values were filed as active, the others as inactive; i = inactive; ? = inconclusive; nt = not tested or not shown; [ ] = dose if it differs, or a comment. Compounds with a hit are over-represented: about 0.8% of the library has one in this group of screens. Unless noted, calls come from the whole dose curve; as a rule, active = well fitted curve in the direction sought with a large enough effect; inconclusive = small, poorly fitted or top-dose-only effect, or another doubt; inactive = no such curve, though single readings can be large; an effect the other way counts as inactive or inconclusive. Unless noted, % is set by controls: 0 for no effect and ±100 for the full control effect.

SMILES	Tb PGK inh	TDP1 block	PI4K2A block	FEN1 inhibitor	APE1 inh	Tb PFK block
CCC(=O)Nc1ccc2nc3c(=O)[nH]c(=S)[nH]c3nc2c1	-17%	nt	-1	50µM*	-38%	-19%
Nc1ncnc2c1ncn2C1CCCO1 (configuration not stated)	-3%	10%	-27	0%	8%	-12%
CCOC(=O)C1=C(C)N=c2s/c(=C/c3ccc(OCC(=O)O)cc3)c(=O)n2C1c1ccc(OC)cc1OC (configuration not stated)	?	nt	-3	?	?	5%
CC(C)C(=O)OCc1cccc(OC(=O)[C@@H]2N3C(=O)[C@@H](NC(=O)Cc4ccccc4)[C@H]3SC2(C)C)c1	nt	nt	-5	nt	nt	nt
CC1(C)S[C@@H]2[C@H](NC(=O)Cc3ccccc3)C(=O)N2[C@H]1C(=O)O (tested in a mixture with another compound)	nt	nt	-2	nt	-1%	nt
Cc1csc(NC(=O)CSc2sc3c(O)cc(=O)[nH]c3c2C#N)n1	-18%	-13%	-8	50µM*	8%	1%
O=C1C(=C(I)I)c2ccccc2-c2ccccc21	-14%	nt	-58*	-16%	nt	nt
CN(N=O)C(=O)N[C@@H]1[C@@H](O)[C@H](O)[C@@H](CO)O[C@@H]1O	nt	nt	-1	nt	14%[21 µM]	nt
O=C(O)c1ccc(Oc2nc3ccccc3s2)cc1	-15%	nt	-61*	-2%	nt	nt
Oc1cccc(/C=N/N=C/c2cccc(O)c2O)c1O	-20%	nt	-23	-19%	-32%	19%
CCOc1ccc(OCCn2ccnc2)cc1	4%	2%	2	1%	8%	-7%
O=c1[nH]c2cc3c(cc2cc1CN(Cc1cccs1)Cc1nnnn1Cc1ccco1)OCCO3	-7%	-2%	-27	-9%	40µM*	-18%
CCOC(=O)c1ccccc1NC(=O)COC(=O)C1CCCC1	3%	nt	-21	0%	-6%	-11%
Oc1c(Br)cc(/C=N/n2c(-c3ccccc3)n[nH]c2=S)cc1Br	-4%	25µM*	1	3%	-22%	2%
CCCCOC(=O)CC(CC(=O)OCCCC)(OC(C)=O)C(=O)OCCCC	nt	nt	-1	nt	nt	nt
Fc1ccc(/C=C/c2ccc3ccccc3n2)cc1	nt	nt	nt	-7%	nt	nt
Nc1ncnc2c1ncn2C1CCCC1	4%	nt	-65*	14%	-11%	-9%
CCOC(=O)C1=C(C)N=c2s/c(=C/c3ccc(OCC(=O)O)cc3)c(=O)n2C1c1ccc(SC)cc1 (configuration not stated)	nt	nt	nt	nt	7.5µM*	-6%
CCC(=O)OCC(=O)[C@@]1(OC(=O)CC)[C@H](C)C[C@H]2[C@H]3[C@H]([C@@H](O)C[C@@]21C)[C@@]1(C)C=CC(=O)C=C1C[C@H]3Cl	nt	nt	nt	nt	-3%[21 µM]	nt
CCCCNC(=O)c1ccc2nc(-c3ccco3)c(-c3ccco3)nc2c1	-8%	-8%	?	40µM*	-5%	-15%
Cc1ccc(S(=O)(=O)OCC(=O)Nc2ccc(C(=O)O)c(O)c2)cc1	?	nt	-12	28µM*	nt	nt
CCOc1ccc(S(=O)(=O)Nc2cc(NS(=O)(=O)c3ccc(OCC)cc3)cc(C(=O)O)c2)cc1	-13%	3.5µM*	-2	-10%	?	-4%
Cc1ccc(C(=O)c2cn(Cc3ccccc3)c3c(F)cc(F)cc3c2=O)cc1	-9%	5%	-2	2%	nt	nt
O=Cc1cccc(Oc2ncccn2)c1	1%	0%	4	20%	-2%	1%
CCO[C@@H]1O[C@H](C(COCc2ccccc2)OCc2ccccc2)[C@H](OCc2ccccc2)[C@H]1O (some centres not stated)	nt	nt	0	nt	0%[21 µM]	nt
SMILES	Tb PGK inh	TDP1 block	PI4K2A block	FEN1 inhibitor	APE1 inh	Tb PFK block
CN(C)c1ccc(/C=C\C=C/c2ccnc3ccccc23)cc1	nt	nt	nt	50µM*	nt	nt
Cc1nc(N=Nc2cc([N+](=O)[O-])ccc2Cl)c(COP(=O)(O)O)c(C=O)c1O	nt	6%	nt	nt	35µM*	nt
c1c[nH]c(CNc2ncnc3ccc(-c4ccc5c(c4)OCO5)cc23)n1	nt	-19%	nt	nt	nt	nt
CC1=NOC(=O)/C1=C\c1ccc(-c2ccccc2Br)o1	-7%	-2%	-6	40µM*	-7%	?
CN(C)c1ccc(C(=C2C=CC(=[N+](C)C)C=C2)c2ccc(N(C)C)cc2)cc1	nt	20%	-59*	40µM*	?	nt
CCCN1C(=O)c2ccc(C(=O)Nc3cc(C)ccc3O)cc2C1=O	-18%	nt	-56*	-13%	29%	2%
O=c1cc(-c2ccsc2)oc2cc(-c3ccc4c(c3)OCO4)ccc12	i	7.1µM*	5	-7%	13%	9%
COc1ccc2sc3cccc(NCCN(C)C)c3c(=O)c2c1	nt	nt	15	nt	nt	nt
O=C(CCc1nnc2ccc(NCc3ccco3)nn12)Nc1ccccn1	?	25µM*	-6	7%	7%	?
Cc1ncc([N+](=O)[O-])n1C	nt	nt	1	nt	nt	nt
COCc1cc(CN2CCCC2)c(O)c2ncccc12	nt	10%	0	?	-3%	4%
Cc1cccc(-c2csc(N3CCC(C(N)=O)CC3)n2)c1	nt	nt	nt	nt	-5%	nt
COc1cc(F)c(S(=O)(=O)N2CCN(S(=O)(=O)c3ccc(N)cc3)CC2)c(F)c1	nt	1%	nt	nt	nt	nt
Cc1ccc(Nc2nc(NCc3ccco3)nc3nccnc23)c(C)c1	nt	8.9µM*	nt	15%	nt	nt
COc1ccc2c(c1)Cc1sc(NC(=O)c3cccc(C)c3)nc1-2	nt	7%	-54*	?	nt	nt
CSc1nc(N(CCO)CCO)c2sc3nc(-c4ccco4)c4c(c3c2n1)CCC4	?	1%	-56*	?	22%	?
Cc1c(N)nc([C@H](CC(N)=O)NC[C@H](N)C(N)=O)nc1C(=O)N[C@H](C(=O)N[C@H](C)[C@@H](O)[C@H](C)C(=O)N[C@H](C(=O)NCCc1nc(-c2nc(C(=O)NCCCCN=C(N)N)cs2)cs1)[C@@H](C)O)[C@@H](O[C@@H]1O[C@@H](CO)[C@@H](O)[C@H](O)[C@@H]1O[C@H]1O[C@H](CO)[C@@H](O)[C@H](OC(N)=O)[C@@H]1O)c1cnc[nH]1	nt	nt	nt	nt	-2%	nt
Cc1ccc(NC(=O)c2ccc3nc[nH]c3c2)nc1	-15%	35µM*	-9	-16%	-42%	8%
COc1ccc2nc(N/C(N)=N/C(=S)Nc3cccc(C)c3)nc(C)c2c1	-9%	5%	-21	?	2%	-7%
C/C(=N/OC(=O)c1ccc(C)cc1)c1cccs1	32µM*	0%	-80*	-9%	-2%	?
